Screening data: PubChem BioAssay, National Center for Advancing Translational Sciences (NCATS)
Only some compounds are listed: those with a hit (about 10% of all), similar ones and a draw of the others.
MCF10A rerep: DNA re-replication induction in MCF 10a cells; AID 624296; Potency, µM (highest dose often 46.1 µM), without a hit: top-dose activity, positive = re-replication, hits mostly activators; MCF 10A DNA re-replication, Hoechst nuclear intensity, 48 h; hit rate 2.9% among 350,000; note: % of control where 0% means no effect; nearly all actives have a fitted effect of over 50% in size
SW480 rerep: induces DNA re-replication in SW480 colon adenocarcinoma cells; SW480 DNA re-replication, Hoechst DNA content imaging, 48 h; Potency, µM (top dose mostly 46.1 µM), without a hit: at the top dose re-replication activation, most hits filed as activators; hit rate 1.8% among 340,000; note: % of control where 0% means no effect; nearly all actives have a fitted effect of over 55% in size
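250 cells/well; 23 nL cpd via pin tool; 48 hr, 37 C, 5% CO2; Hoechst 40 min; imager read of total nuclear intensity, ex 405/em 500-530 nm.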
Gal4-VP16 FLuc: inhibits Gal4-VP16 luciferase reporter, ROR gamma counter-screen | hit rate 3.5% among 310,000 | Drosophila S2 Gal4-VP16 UAS-luciferase, luminescence, 20 h | Potency, µM (top dose mostly 53.6 µM), for inactives: at the highest dose activity, negative = inhibition, hits mostly inhibitors | AID 2546;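 note: Gal4-VP16 expression switched on by copper sulfate through the metallothionein promoter; % is set by controls: 0 for no effect and ±100 for the full control effect; nearly all actives have a fitted effect of over 50% in size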
ELG1 repair inh: ELG1-dependent DNA repair inhibition; HEK293T ELG1-luciferase reporter, luminescence, 16 h; DNA damage induced by 5-fluorouridine; Potency, µM (top dose mostly 46.1 µM), without a hit: top-dose activity change, negative = inhibition, most hits filed as inhibitors; hit rate 2.3% among 330,000; note: % is set by controls: 0 for no effect and ±100 for the full control effect; nearly all actives have a fitted effect of over 55% in size
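5-Fluorouridine DNA damage + compound/DMSO, 2,000 cells/well, 16 h, 37 °C/5% CO2. ONE-Glo, 30 min RT, luminescence. Readout = decrease in reporter signal.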
RORgamma inh: blocks mouse ROR gamma transcriptional activity | P51450 | Drosophila S2 Gal4-RORgamma UAS-luciferase reporter, 20 h | Potency, µM (doses to about 53.6 µM), for inactives: at the top dose activity change, negative = inhibition, hits mostly inhibitors | hit rate 5.4% among 310,000 | AID 2551; note: % is set by controls: 0 for no effect and ±100 for the full control effect; nearly all actives have a fitted effect of over 60% in size
Target sequence (P51450 whole entry, looked up, the tested form may be a part): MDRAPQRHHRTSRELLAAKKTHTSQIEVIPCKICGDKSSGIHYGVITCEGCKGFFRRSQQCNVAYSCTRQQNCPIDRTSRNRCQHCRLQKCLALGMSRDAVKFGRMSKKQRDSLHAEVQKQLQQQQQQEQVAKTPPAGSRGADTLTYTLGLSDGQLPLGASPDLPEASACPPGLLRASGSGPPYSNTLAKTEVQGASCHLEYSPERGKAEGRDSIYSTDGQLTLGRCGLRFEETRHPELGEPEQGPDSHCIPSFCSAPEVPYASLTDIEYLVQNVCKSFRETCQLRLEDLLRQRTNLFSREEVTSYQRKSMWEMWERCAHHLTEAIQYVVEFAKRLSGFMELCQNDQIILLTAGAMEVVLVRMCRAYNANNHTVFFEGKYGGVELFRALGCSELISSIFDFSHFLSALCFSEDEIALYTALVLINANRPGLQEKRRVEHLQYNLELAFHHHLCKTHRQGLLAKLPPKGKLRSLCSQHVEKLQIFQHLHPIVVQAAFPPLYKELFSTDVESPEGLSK
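Using a luciferase readout, inhibitors were identified by reduced reporter activity in Drosophila cells coexpressing a copper-inducible Gal4–ROR gamma fusion and UAS-driven Photinus luciferase, incubated 20 hr after 700 uM copper sulfate.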
Active calls of the source: *; u = inconclusive; x = not tested or not shown; ! = not confirmed by another sample; [ ] = dose if it differs, or a comment. Calls come from the whole dose curve; as a rule, active = well fitted curve in the direction sought with a large enough effect; inconclusive = small, poorly fitted or top-dose-only effect, or another doubt; inactive = no such curve, though single readings can be large; an effect the other way counts as inactive or inconclusive. Potency is the fitted concentration of half-maximal effect.

SMILES | MCF10A rerep | SW480 rerep | Gal4-VP16 FLuc | ELG1 repair inh | RORgamma inh
COc1cc(/C=C/[N+](=O)[O-])ccc1OC(=O)c1cccnc1 | -4% | -22% | 3.5µM* | u | 6.3µM*
O=C(Oc1ccc2ccc(OC(=O)N3CCCCCC3)cc2c1)N1CCCCCC1 | u | 5% | u | u | -4%
CC(=NCCO)c1c(O)n(C2CCCCC2)c(=O)[nH]c1=O | -2% | 2% | -17% | 8% | 18%
C[C@H]1CCCC=CC2C[C@H](O)C[C@@H]2[C@H](O)/C=C\C(=O)O1 (some centres not stated) | x | x | 3% | x | 37%
COC(=O)C1=C(c2ccc(-c3ccccc3)c(F)c2)C[C@@H]2CC[C@H]1N2C(=O)NCC1CC1 | u | u | x | 9% | x
O=C(c1cncc(Br)c1)N1CCN(S(=O)(=O)c2ccc3ccccc3c2)CC1 | -1% | 2% | x | u | x
Cc1c(C(=O)c2cccc3ccccc23)c2cccc3c2n1[C@@H](CN1CCOCC1)CO3 | x | x | -3% | x | -19%
COc1ccc(CCNC2CCCCCC2)cc1 | 16% | 3.3µM* | 0% | -3% | 1%
CC(C)[C@]12O[C@H]1[C@@H]1O[C@]13[C@]1(O[C@H]1C[C@H]1C4=C(CC[C@@]13C)C(=O)OC4)[C@@H]2O | x | x | 0.4µM* | x | 0.32µM*
CN(C)[C@@H](Cc1ccccc1)c1ccccc1 | 10% | 1% | 0% | x | -2%
Cc1ccc2cc(C=C(C#N)C#N)c(Cl)nc2c1 | 7.3µM* | u | u | -24% | u
Cc1cc(=O)oc2cc(OCC(=O)N3CCN(Cc4ccccc4)CC3)ccc12 | 10% | -3% | x | -12% | x
C#CCOc1cc(C2C3=C(COC3=O)Nc3cc4c(cc32)OCO4)ccc1OC (configuration not stated) | u | 2.1µM* | -1% | u | -20%
CC(C)Br | x | x | -2% | x | 13%
C=C1C(=O)O[C@H]2[C@H]1[C@H](OC(=O)CC(=O)O[C@@H]1C[C@@H](C)[C@@H]3C=CC(=O)[C@@]3(C)[C@H]3OC(=O)C(=C)[C@H]13)C[C@@H](C)[C@H]1C=CC(=O)[C@]12C | 2.3µM* | 2% | 7.1µM* | u | 7.1µM*
Cc1ccc2c(c1)C1(CCN(CCc3nc(-c4ccccc4)oc3C)CC1)OC(=O)N2 | x | x | -26% | x | 28%
CCCCC/C=C\C/C=C\C/C=C\C/C=C\CCCC(=O)N(Cc1ccc(O)c(Cl)c1)Cc1ccc(O)c(Cl)c1 | x | x | 10% | x | 3%
CN1CCC(O)(c2cccs2)C(C(=O)c2cccs2)C1 (configuration not stated) | u | 19% | 3.2µM* | -11% | 4µM*
COc1ccc(/C=C/C(=O)c2c(O)n(CCC3=CCCCC3)c(=O)[nH]c2=O)cc1 | 7.3µM* | -1% | 3% | u | 26%
CCOc1cc(/C=N/NC(=O)c2cccs2)ccc1OC(=O)N1CCOCC1 | 21% | -2% | 0% | u | 30%
Cc1sc2c(c1C)C(c1ccc(C(C)(C)C)cc1)=NCC(=O)N2CC(=O)Nc1nccs1 | u | 26% | u | 1% | 11µM*
CCCCCSc1cc(OC)c(CCN)cc1OC | u | 16µM* | u | 17% | 7.1µM*
C[C@]12CC[C@H]3[C@@H](CC[C@@]45O[C@@H]4C(=O)C(C#N)C[C@]35C)[C@@H]1CC[C@@H]2O (some centres not stated) | u | u | 7% | x | u
Cc1ccc2c(c1)C1CN(C)CCC1N2C(=O)c1cn(-c2ccccc2)nc1-c1ccccc1 (configuration not stated) | 21µM* | u | -18% | u | u
CN1C(=O)/C(=C/c2ccc(Cl)s2)C(=O)NC1=S | u | u | 13µM* | 24% | 11µM*
SMILES | MCF10A rerep | SW480 rerep | Gal4-VP16 FLuc | ELG1 repair inh | RORgamma inh
O=[N+]([O-])C(Br)Br | x | x | 11µM* | x | 13µM*
C[C@H]1O[C@@H](O[C@H]2[C@@H](O)C[C@H](O[C@H]3[C@@H](O)C[C@H](O[C@H]4CC[C@]5(C)C6CC[C@]7(C)[C@@H](C8=CC(=O)OC8)CC[C@]7(O)C6CC[C@@H]5C4)O[C@@H]3C)O[C@@H]2C)C[C@H](O)[C@@H]1O (some centres not stated) | x | x | -12% | x | 2.5µM*
COCCOC(=O)c1c(N)n(Cc2ccco2)c2nc3ccccc3nc12 | -2% | 0% | 3% | -4% | 35%
COC(=O)C1=C(c2cc3ccccc3s2)C[C@@H]2CC[C@H]1N2C(=O)N1CCCCC1 | 18µM* | u | x | x | x
C=C1C(=O)O[C@H]2C[C@@H](C)[C@@H]3C=CC(=O)[C@@]3(C)C[C@H]12 | 2.9µM* | u | 10µM* | u | 6.3µM*
COC(=O)CSc1cc([N+](=O)[O-])cc2c1c(C1OCCO1)nn2-c1ccccc1 | u | -1% | -11% | 15% | -37%
O=P(Nc1ccccc1)(Nc1ccccc1)Oc1cccc(Cl)c1 | 11% | -2% | 1% | 16µM* | 5%
Cc1cc(N2CCCC2)ccc1C=C(C#N)C#N | 0% | -14% | 4%[10 µM] | -13% | 10%
CCCCC(=O)Cl | x | x | 5% | x | 15%
Cc1nonc1OCCNCCNc1ccc([N+](=O)[O-])c2cccnc12 | 2% | -26% | 5µM* | -16% | 1.8µM*
CCCCC(=O)N/N=C/c1c(O)n(CC)c(=S)[nH]c1=O | 21% | -4% | u | 12% | 11µM*
CN(C)C(CSC(N)=O)CSC(N)=O | x | x | 2% | x | 34%
CCCCC/C=C\C=C\[C@H](CCCCCCCC(=O)O)OO | x | x | -11% | x | 10%
O=C(Nc1ccc(C(F)(F)F)cc1)OC1CN2CCC1CC2 (configuration not stated) | u | 23% | -3% | u | 15%
Cc1ccc(C(=O)N[C@@H](C)CN2C3=NC[C@@H](Cc4ccccc4)N3C[C@H]2Cc2ccc(O)cc2)cc1Br | 5% | -8% | -10% | 5% | 23%
CC(C)CNC(=O)c1c(N)n(Cc2ccco2)c2nc3ccccc3nc12 | 6.5µM* | 21µM* | u | 26µM* | -28%
C/C(=N\NC(=O)c1ccccc1O)c1c(O)n(C2CCCCC2)c(=O)[nH]c1=O | 2% | 3% | 11µM* | u | 5µM*
CCC(=Nc1ccc(OC)cc1OC)c1c(O)n(C2CCCCC2)c(=O)[nH]c1=O | u | 17% | 6.3µM* | 18µM* | u
CC(C)(O)C1C2OC(=O)C1[C@]1(O)C[C@H]3O[C@]34C(=O)O[C@H]2[C@]14C (some centres not stated) (tested in a mixture with another compound) | 4% | -1% | -3% | x | 16%
CCOC(=O)C(C#N)=C(c1ccccc1)c1ccccc1 | u | 0% | 7% | x | 3%
O=C(/C=C/c1ccc(Br)cc1)NC(=S)N1C[C@H]2C[C@H](C1)c1cccc(=O)n1C2 | -3% | 8% | -9% | 16% | 18µM*
O=S(c1ccccc1)c1ccccc1 | -22% | -3% | x | x | x
NCCc1c[nH]c2ccc(O)cc12 | x | x | 11% | x | 3%
CC/C=C\C/C=C\C/C=C\C/C=C\C/C=C\CCCC(=O)NCCCC(=O)O | x | x | 0% | x | -27%
